Test results reported in PubChem BioAssay (NCATS).
Inconclusive results are not listed. A call without a number means that no potency is given here. Activity calls are given as the source filed them. Unless noted, calls follow the shape of the full dose curve.

Assays:
[1] = target: Glucocorticoid receptor (Homo sapiens) (UniProt P04150); test: qHTS assay for small molecule agonists of glucocorticoid receptor signaling (AID 588532; active = well fitted curve in the direction sought with a large enough effect in the signal ratio, with a control signal flat; the % refers to the signal ratio); settings: HeLa MMTV-bla, beta-lactamase ratio, agonist, 18 h; stronger effect = higher value; percent of dexamethasone control, DMSO zero
Glucocorticoid receptor (Homo sapiens), sequence (P04150 whole entry, looked up): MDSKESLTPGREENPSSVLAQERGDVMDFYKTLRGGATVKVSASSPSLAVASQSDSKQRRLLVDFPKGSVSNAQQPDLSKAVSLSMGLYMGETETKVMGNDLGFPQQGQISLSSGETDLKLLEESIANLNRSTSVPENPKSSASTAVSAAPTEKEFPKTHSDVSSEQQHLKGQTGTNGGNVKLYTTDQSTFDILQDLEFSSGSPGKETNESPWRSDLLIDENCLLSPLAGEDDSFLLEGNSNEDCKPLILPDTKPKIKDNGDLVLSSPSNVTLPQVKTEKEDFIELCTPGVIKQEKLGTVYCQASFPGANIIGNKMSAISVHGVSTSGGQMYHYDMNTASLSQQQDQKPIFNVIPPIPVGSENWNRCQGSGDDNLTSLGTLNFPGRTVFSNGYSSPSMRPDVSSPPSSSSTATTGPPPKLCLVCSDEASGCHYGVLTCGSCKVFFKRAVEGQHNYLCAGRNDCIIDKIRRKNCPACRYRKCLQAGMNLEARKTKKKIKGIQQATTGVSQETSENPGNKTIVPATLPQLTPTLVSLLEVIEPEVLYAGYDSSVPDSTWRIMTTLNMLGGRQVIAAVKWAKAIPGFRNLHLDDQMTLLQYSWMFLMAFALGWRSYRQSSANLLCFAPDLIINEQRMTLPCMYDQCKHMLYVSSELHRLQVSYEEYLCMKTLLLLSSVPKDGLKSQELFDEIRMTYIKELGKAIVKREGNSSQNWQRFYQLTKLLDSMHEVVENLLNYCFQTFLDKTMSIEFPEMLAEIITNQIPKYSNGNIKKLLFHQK
In short: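 MMTV-bla HeLa, beta-lactamase reporter; medium with 1% charcoal/dextran-stripped FBS; cpds up to 92 uM, 18 h, 37 C; CCF4 readout 460/530 nm; Hill fit → EC50, efficacy vs 0.1 uM dexamethasone = 100%.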

[2] = target: Glucocorticoid receptor (Homo sapiens) (UniProt P04150); test: qHTS assay for small molecule antagonists of glucocorticoid receptor signaling (AID 588533; active = well fitted inhibition curve with a large enough effect in the signal ratio, with a control signal flat, not every such curve was filed as active; the % refers to the signal ratio;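 also: cells stimulated with 2 nM dexamethasone as agonist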); settings: HeLa MMTV-bla, GRE beta-lactamase ratio, antagonist mode, 18 h; series mostly up to 76.8 µM
In short: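 Antagonist-mode qHTS: compound titrations added to GRE-bla HeLa cells, then dexamethasone 2 nM final; 18 h, 37 C. CCF4 FRET fluorescence normalized to dexamethasone and DMSO; IC50 from Hill fit.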

[3] = target: Peroxisome proliferator-activated receptor gamma (Homo sapiens) (UniProt P37231); test: qHTS assay for small molecule agonists of peroxisome proliferator-activated receptor gamma signaling (AID 588536; active = well fitted curve in the direction sought with a large enough effect in the signal ratio, with a control signal flat, not every such curve was filed as active; the % refers to the signal ratio); settings: HEK293 PPARg-UAS-bla, beta-lactamase ratio, 16 h, percent of rosiglitazone response, DMSO as zero; series mostly up to 76.7 µM
Peroxisome proliferator-activated receptor gamma (Homo sapiens), sequence (P37231 whole entry, looked up): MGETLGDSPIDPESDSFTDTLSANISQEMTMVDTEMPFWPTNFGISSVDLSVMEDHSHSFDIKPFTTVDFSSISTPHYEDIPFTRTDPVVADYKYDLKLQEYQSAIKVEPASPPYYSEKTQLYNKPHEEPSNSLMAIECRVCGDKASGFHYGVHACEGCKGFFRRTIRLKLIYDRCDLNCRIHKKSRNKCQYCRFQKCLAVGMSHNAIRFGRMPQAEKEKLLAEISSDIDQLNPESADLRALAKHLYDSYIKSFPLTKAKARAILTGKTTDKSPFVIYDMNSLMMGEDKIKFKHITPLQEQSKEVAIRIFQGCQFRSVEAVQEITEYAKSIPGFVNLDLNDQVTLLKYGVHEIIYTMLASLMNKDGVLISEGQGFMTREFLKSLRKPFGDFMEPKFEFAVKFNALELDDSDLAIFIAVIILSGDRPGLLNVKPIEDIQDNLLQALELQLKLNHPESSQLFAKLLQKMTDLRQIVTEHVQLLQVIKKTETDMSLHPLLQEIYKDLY
In short: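 Compound treatment: 16 h, 37 C, HEK293 GeneBLAzer cells. Detection: CCF4, 2 h RT. Values: Hill-fit EC50, efficacy as % of 2 uM rosiglitazone.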

[4] = target: Peroxisome proliferator-activated receptor gamma (Homo sapiens) (UniProt P37231); test: qHTS assay for small molecule antagonists of peroxisome proliferator-activated receptor gamma signaling (AID 588537; active = well fitted inhibition curve with a large enough effect in the signal ratio, with a control signal flat, not every such curve was filed as active; the % refers to the signal ratio;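 also: reporter cells co-stimulated with 50 nM rosiglitazone agonist during compound treatment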); settings: HEK293 PPARg-UAS-bla, beta-lactamase ratio, antagonist mode; series mostly up to 76.8 µM
In short: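 HEK293 cells, PPAR-gamma-UAS-bla, 3000/well. Pre-incubation 6-6.5 h, 37 C. Compound titration with rosiglitazone 50 nM final, 16 h. CCF4 dye, 2 h RT, dual-emission fluorescence.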

[5] = target: Vitamin D3 receptor (Homo sapiens) (UniProt P11473); test: qHTS assay for small molecule antagonists of vitamin D receptor signaling (AID 588541); settings: HEK293T VDR-UAS-bla, beta-lactamase ratio, antagonist mode; series mostly up to 76.7 µM;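 also: receptor activated by calcitriol during compound treatment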
Vitamin D3 receptor (Homo sapiens), sequence (P11473 whole entry, looked up): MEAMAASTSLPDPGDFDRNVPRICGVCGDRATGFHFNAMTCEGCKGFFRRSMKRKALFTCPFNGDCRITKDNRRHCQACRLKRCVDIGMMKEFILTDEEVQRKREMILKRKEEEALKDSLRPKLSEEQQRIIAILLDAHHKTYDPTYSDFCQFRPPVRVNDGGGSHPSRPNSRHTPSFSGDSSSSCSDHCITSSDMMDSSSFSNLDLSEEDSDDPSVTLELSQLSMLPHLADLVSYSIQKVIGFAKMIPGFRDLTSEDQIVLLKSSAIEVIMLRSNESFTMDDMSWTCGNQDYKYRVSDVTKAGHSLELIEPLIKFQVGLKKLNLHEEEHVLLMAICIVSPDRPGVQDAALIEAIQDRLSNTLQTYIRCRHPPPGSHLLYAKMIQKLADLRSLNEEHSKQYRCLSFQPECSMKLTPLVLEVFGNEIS
In short: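 VDR-UAS-bla HEK293T cells (2000/well, 2% charcoal-stripped FBS) were treated with titrated compounds plus 1-alpha,25-dihydroxyvitamin D3 (50 nM or 3 nM final) for 16 h at 37 C. CCF4 beta-lactamase fluorescence was read; Hill fits gave IC50.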

[6] = target: Vitamin D3 receptor (Homo sapiens) (UniProt P11473); test: qHTS assay for small molecule agonists of vitamin D receptor signaling (AID 588543); settings: HEK293T VDR-UAS-bla, beta-lactamase ratio, 16 h; series mostly up to 76.8 µM
In short: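 VDR-UAS-bla HEK293T cells, 2000/well, 2% charcoal-stripped FBS; compound titration 16 h at 37 C; CCF4 beta-lactamase ratio read. Normalized to 50 nM 1-alpha,25-dihydroxyvitamin D3 (100%) and DMSO; Hill fit gives EC50, efficacy.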

[7] = qHTS assay for small molecule agonists of retinoid X receptor alpha signaling (AID 588544); settings: HEK293T RXRa-UAS-bla, beta-lactamase reporter, 18 h; 530 nm emission
[8] = target: Retinoic acid receptor RXR-alpha (Homo sapiens) (UniProt P19793); test: as above; settings: HEK293T RXRa-UAS-bla, beta-lactamase reporter, 18 h; series mostly up to 76.7 µM
Retinoic acid receptor RXR-alpha (Homo sapiens), sequence (P19793 whole entry, looked up): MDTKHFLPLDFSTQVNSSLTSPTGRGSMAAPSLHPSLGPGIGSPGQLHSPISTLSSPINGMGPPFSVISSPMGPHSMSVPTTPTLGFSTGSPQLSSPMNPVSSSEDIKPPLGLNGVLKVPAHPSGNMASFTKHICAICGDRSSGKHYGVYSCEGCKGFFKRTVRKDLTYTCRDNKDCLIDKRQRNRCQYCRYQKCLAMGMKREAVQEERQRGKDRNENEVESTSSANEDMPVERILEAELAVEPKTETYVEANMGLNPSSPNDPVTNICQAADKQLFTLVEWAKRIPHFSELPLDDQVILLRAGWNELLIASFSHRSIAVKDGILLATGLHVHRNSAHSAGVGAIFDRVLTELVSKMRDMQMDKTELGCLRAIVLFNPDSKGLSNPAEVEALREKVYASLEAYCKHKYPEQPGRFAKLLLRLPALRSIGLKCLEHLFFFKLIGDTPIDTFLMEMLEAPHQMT

[9] = qHTS assay for small molecule antagonists of retinoid X receptor alpha signaling (AID 588546; active = well fitted inhibition curve with a large enough effect in the signal ratio, with a control signal flat, not every such curve was filed as active; the % refers to the signal ratio;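 also: cells stimulated with 9-cis-retinoic acid as agonist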); settings: HEK293T RXRa-UAS-bla, beta-lactamase ratio, antagonist mode; measured here: W530 green channel, cytotoxicity proxy
In short: (§1)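 Beta-lactamase reporter inhibition, read as CCF4 fluorescence ratio (ex 405, em 460/530 nm) after 2 h at RT. HEK293T UAS-bla cells, 2500/well, were stimulated with 9-cis-RA at 500 or 100 nM final alongside test compound for 18 h at 37 C.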

[10] = target: Voltage-gated inwardly rectifying potassium channel KCNH2 (Homo sapiens) (UniProt Q12809); test: qHTS Assay for Small Molecule Inhibitors of the Human hERG Channel Activity (AID 588834; active = well fitted inhibition curve with a large enough effect;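 also: top concentration of the series differs between compounds; lower thallium flux fluorescence means stronger hERG block; nearly all actives have a fitted effect of over 50% in size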); settings: U2OS BacMam hERG, FluxOR thallium flux fluorescence; series mostly up to 92.2 µM
Voltage-gated inwardly rectifying potassium channel KCNH2 (Homo sapiens), sequence (Q12809 whole entry, looked up): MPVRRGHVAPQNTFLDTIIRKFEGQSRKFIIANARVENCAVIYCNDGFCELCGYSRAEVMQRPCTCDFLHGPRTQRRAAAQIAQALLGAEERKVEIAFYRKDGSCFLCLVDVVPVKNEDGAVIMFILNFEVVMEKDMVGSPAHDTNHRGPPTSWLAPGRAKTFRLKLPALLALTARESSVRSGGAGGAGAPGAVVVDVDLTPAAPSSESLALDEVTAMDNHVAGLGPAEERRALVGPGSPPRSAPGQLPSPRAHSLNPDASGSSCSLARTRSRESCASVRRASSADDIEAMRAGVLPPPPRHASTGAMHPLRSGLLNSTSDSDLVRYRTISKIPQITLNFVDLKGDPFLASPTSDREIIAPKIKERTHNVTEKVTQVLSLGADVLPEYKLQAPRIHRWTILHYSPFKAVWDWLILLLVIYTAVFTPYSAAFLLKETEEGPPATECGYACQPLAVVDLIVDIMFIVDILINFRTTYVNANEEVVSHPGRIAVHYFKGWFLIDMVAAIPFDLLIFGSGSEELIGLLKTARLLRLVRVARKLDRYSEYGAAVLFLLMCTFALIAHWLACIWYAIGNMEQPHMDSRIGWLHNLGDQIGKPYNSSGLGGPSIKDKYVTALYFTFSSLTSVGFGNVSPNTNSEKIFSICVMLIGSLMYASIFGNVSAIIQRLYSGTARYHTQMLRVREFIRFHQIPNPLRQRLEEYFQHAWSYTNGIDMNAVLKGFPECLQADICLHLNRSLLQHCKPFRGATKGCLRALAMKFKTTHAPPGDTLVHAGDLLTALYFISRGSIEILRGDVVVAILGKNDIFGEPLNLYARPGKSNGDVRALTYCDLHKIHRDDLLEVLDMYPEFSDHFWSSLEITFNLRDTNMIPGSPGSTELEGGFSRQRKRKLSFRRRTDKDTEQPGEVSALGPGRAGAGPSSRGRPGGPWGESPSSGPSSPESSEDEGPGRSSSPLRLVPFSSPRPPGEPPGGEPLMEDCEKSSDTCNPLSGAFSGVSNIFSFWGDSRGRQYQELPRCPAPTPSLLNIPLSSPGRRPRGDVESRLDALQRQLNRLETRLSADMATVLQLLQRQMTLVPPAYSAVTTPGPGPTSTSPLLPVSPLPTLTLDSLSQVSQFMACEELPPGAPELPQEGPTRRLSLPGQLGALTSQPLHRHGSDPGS
In short: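 Thallium serves as surrogate for K+ influx through BacMam-delivered hERG in U2OS cells. Compounds are added for about 10 minutes after dye loading; stimulation buffer then starts flux, monitored kinetically on FDSS.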

[11] = qHTS assay for small molecule activators of the p53 signaling pathway (AID 651743; active = well fitted activation curve with a large enough effect in the signal ratio, not every such curve was filed as active; the % refers to the signal ratio); settings: HCT-116 p53RE-bla, beta-lactamase FRET ratio, 16 h; stronger effect = higher value
In short: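 Here HCT-116 cells with an integrated p53-responsive beta-lactamase gene were incubated with compounds (16 hours, 37 C) after a 5-hour plating period; beta-lactamase activity was detected as fluorescence intensity via B/G FRET substrate.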

[12] = qHTS assay for small molecule activators of the nuclear factor-kappa B (NF-kB) signaling pathway (AID 651749; active = well fitted activation curve with a large enough effect in the signal ratio; the % refers to the signal ratio); settings: NF-kB-bla ME-180 cells, beta-lactamase FRET ratio, 16 h; stronger effect = higher value
In short: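 Beta-lactamase reporter expression, controlled by NF-kB response elements in ME-180 cells, was quantified fluorometrically via FRET disruption; cells at 2,000/well had been incubated with 23 nL test compound for 16 hr.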

[13] = qHTS assay for small molecule disruptors of the mitochondrial membrane potential - 1 hr assay (AID 651754); settings: series mostly up to 92.2 µM; also: nearly all actives have a fitted effect of over 35% in size
In short: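 Read-out: dye fluorescence at 490 nm ex/535 nm em (monomers) and 540 nm ex/590 nm em (aggregates) in HepG2 cells. Compound exposure 1 hr at 37C, followed by 30 min dye loading.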

[14] = target: Thyroid hormone receptor beta (Homo sapiens) (UniProt P10828); test: qHTS assay for small molecule agonists of thyroid hormone receptor beta signaling (AID 588545); settings: TR-UAS-bla GripTite HEK 293, beta-lactamase ratio, agonist mode, 18 h, percent of T3 response, DMSO as zero; series mostly up to 76.7 µM
Thyroid hormone receptor beta (Homo sapiens), sequence (P10828 whole entry, looked up): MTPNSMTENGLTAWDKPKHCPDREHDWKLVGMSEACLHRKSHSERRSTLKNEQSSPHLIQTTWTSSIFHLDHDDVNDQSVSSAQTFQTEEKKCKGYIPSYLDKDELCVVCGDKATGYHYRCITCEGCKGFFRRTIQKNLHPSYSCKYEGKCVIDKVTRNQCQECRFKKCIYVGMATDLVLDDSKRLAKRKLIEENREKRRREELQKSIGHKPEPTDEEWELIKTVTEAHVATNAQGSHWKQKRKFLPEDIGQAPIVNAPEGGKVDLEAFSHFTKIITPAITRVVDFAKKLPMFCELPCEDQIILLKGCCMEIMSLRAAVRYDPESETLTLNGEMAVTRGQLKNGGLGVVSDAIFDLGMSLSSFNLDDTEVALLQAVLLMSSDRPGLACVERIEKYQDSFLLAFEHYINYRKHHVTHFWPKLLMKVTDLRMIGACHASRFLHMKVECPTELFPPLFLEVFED
In short: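 Agonist activity was read as beta-lactamase CCF4 fluorescence (405 ex, 460/530 em), scaled between DMSO (0%) and 10 nM T3 (100%), then Hill-fitted for EC50 and efficacy. HEK 293 TR-UAS-bla cells in 2% charcoal/dextran FBS medium were exposed 18 h at 37 C.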

[15] = target: Retinoic acid receptor RXR-alpha (Homo sapiens) (UniProt P19793); test: qHTS assay for small molecule antagonists of retinoid X receptor alpha signaling (AID 588546); settings: HEK293T RXRa-UAS-bla, beta-lactamase ratio, antagonist mode;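 also: cells stimulated with 9-cis-retinoic acid as agonist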
In short: as §1

[16] = target: Thyroid hormone receptor beta (Homo sapiens) (UniProt P10828); test: qHTS assay for small molecule antagonists of thyroid hormone receptor beta signaling (AID 588547; active = well fitted inhibition curve with a large enough effect in the signal ratio, with a control signal flat, not every such curve was filed as active; the % refers to the signal ratio;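 also: cells stimulated with 0.4 nM T3 agonist during compound exposure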); settings: TR-UAS-bla HEK293, beta-lactamase ratio, antagonist mode, 18 h
In short: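 TR-UAS-bla GripTite HEK293 cells in 2% charcoal/dextran FBS medium were preincubated 4 h at 37 C, given compound (0.59 nM to 92 uM) plus 0.4 nM T3 (final) for 18 h, then CCF4 for 2 h at RT; Hill fit gave IC50.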

[17] = qHTS assay for small molecule antagonists of peroxisome proliferator-activated receptor delta signaling (AID 588535; active = well fitted inhibition curve with a large enough effect in the signal ratio, with a control signal flat, not every such curve was filed as active; the % refers to the signal ratio;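 as to max response: cells co-treated with a PPAR-delta agonist as stimulator during compound exposure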); settings: HEK293T PPARd-UAS-bla, beta-lactamase FRET ratio, 18 h; 460 nm channel
In short: (§2)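 Compounds tested in titration on PPAR-delta-UAS-bla HEK293T cells grown in charcoal/dextran-stripped serum (2%); beta-lactamase activity read via CCF4 emission at 460 and 530 nm.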

[18] = qHTS assay for small molecule agonists of the antioxidant response element (ARE) signaling pathway (AID 651741; active = well fitted activation curve with a large enough effect in the signal ratio; the % refers to the signal ratio); settings: HepG2 ARE-bla reporter, beta-lactamase FRET ratio, 16 h; series mostly up to 96 µM
In short: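 Beta-lactamase reporter expression driven by the antioxidant response element in HepG2 cells was detected by fluorescence with LiveBLAzer B/G FRET substrate (2 h, room temperature) following 16 h compound treatment at 37 C.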

[19] = target: Peroxisome proliferator-activated receptor delta (Homo sapiens) (UniProt Q03181); test: qHTS assay for small molecule antagonists of peroxisome proliferator-activated receptor delta signaling (AID 588535); settings: HEK293T PPARd-UAS-bla, beta-lactamase FRET ratio, 18 h; series mostly up to 76.7 µM;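 as to max response: cells co-treated with a PPAR-delta agonist as stimulator during compound exposure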
Peroxisome proliferator-activated receptor delta (Homo sapiens), sequence (Q03181 whole entry, looked up): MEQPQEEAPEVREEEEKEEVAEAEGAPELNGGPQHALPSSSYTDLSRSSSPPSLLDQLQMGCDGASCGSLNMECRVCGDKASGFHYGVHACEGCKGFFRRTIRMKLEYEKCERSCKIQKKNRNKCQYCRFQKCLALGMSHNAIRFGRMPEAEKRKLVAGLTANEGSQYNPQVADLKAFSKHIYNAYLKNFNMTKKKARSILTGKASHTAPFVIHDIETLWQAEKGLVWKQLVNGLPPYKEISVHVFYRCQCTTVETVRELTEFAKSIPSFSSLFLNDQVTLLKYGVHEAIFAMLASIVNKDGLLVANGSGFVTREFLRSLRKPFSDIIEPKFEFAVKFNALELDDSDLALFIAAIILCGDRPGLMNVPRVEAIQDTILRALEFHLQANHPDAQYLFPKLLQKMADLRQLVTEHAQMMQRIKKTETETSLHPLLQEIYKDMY
In short: as §2

Row | SMILES | activation [1] | outcome [2] | outcome [3] | outcome [4] | outcome [5] | outcome [6] | max response [7] | outcome [8] | max response [9] | Potency [10] | activation [11] | activation [12] | Potency [13] | outcome [14] | max response [15] | activity change % (negative = inhibition) [16] | max response [17] | Potency [18] | Potency [19]
1 | CC(=O)Nc1ccc(N)cc1 | 1.17% (inactive) | inactive | inactive | inactive | inactive | inactive | -9.56% | inactive | 6.27% | inactive | 0.791% (inactive) | -0.653% (inactive) | inactive |  |  |  |  |  | 
2 | CNc1ccc([N+](=O)[O-])cc1 | -3.38% (inactive) | inactive | inactive | inactive |  |  | 3.4% | inactive | 8.47% | inactive |  | -1.5% (inactive) |  | inactive | 0.864% (inactive) | 2.18% (inactive) |  |  | 
3 | c1ccc2c(c1)ccc1ncccc12 | -5.6% (inactive) | inactive | inactive |  |  |  | -7.03% | inactive | -6.57% | inactive |  |  |  |  | -11.7% (inactive) |  | 23.6% | inactive | 
4 | C=CCn1c(=O)n(CC=C)c(=O)n(CC=C)c1=O | -0.0268% (inactive) | inactive | inactive | inactive | inactive | inactive | -13.5% | inactive | -12.4% | inactive | 0.0041% (inactive) |  | inactive | inactive | 6.59% (inactive) | -0.231% (inactive) |  |  | 
5 | Cc1ccc2cccnc2c1 | -3.65% (inactive) | inactive | inactive |  | inactive | inactive | 5.51% | inactive | 6% | inactive | -4.94% (inactive) |  | inactive |  | 0.426% (inactive) | 17% (inactive) |  | inactive | 
6 | C1CCCC1 | 2.06% (inactive) | inactive | inactive | inactive | inactive |  | -15.2% | inactive | -15.6% | inactive | -0.131% (inactive) |  | inactive |  | -5.52% (inactive) | -1.41% (inactive) |  | inactive | 
7 | Cc1ccc([N+](=O)[O-])c(N)c1 | -0.729% (inactive) | inactive | inactive |  | inactive | inactive | 3% | inactive | -20.5% | inactive | -3.31% (inactive) | -0.448% (inactive) |  | inactive | -4.21% (inactive) | -0.142% (inactive) | -3.65% |  | 
8 | CC(C)C(C)C | -6.49% (inactive) | inactive | inactive | inactive |  |  | -13.5% | inactive | -13.7% | inactive |  |  | inactive |  | -1.83% (inactive) | -4.52% (inactive) |  |  | 
9 | O=C1CCCCC1 | -2.34% (inactive) |  | inactive | inactive |  | inactive | -9.55% | inactive | -8.36% | inactive |  | -1.28% (inactive) | inactive | inactive | -0.633% (inactive) | -11.2% (inactive) | 1.87% | inactive | inactive
